Screening data deposited in PubChem by several laboratories.
MEKK2 mut-MEK5 – signal of MEK5 binding to mutant human MEKK2 PB1 domain; bead flow cytometry, Alexa488-MEK5 binding to MEKK2 mutant; hit rate 0.35% among 290,000; percent response, % at 10 µM; in the data active = percent response above about 24%, passing the limit was not always enough
NTR1 ag – activates human neurotensin receptor 1; P30989; NTR1-U2OS beta-arrestin-GFP spot imaging, agonist mode; activation, % at 20 µM; hit rate 0.17% among 330,000;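 active = activation at or above 40% of the spot to cytoplasm intensity ratio, with at least 20 cells analyzed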;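 also: 0% = DMSO without peptide and 100% = 100 nM NTR1 peptide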
MEKK3 PB1 HTS – raises or lowers MEK5 binding to the human MEKK3 PB1 domain. Q99759. bead-based flow cytometry, Alexa488-MEK5 binding to MEKK3; actives lie on both sides; 0 = blocked by unlabeled MEK5, 100 = vehicle. binding response (% of control), % at 10 µM. hit rate 1.4% among 290,000. AID 1529;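 active = binding response more than 3 SD above or below the average of its plate-row segment, actives on both sides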;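 also: Alexa488 bead fluorescence after subtracting the streptavidin-only scavenger bead signal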
ANO1 activ – activates or potentiates the mouse TMEM16A chloride channel; Q8BHY3; HEK293 TMEM16A/YFP-H148Q/I152L, iodide quench fluorescence; stronger effect = lower value; B-score at 10 µM; hit rate 0.3% among 340,000;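 active = fluorescence-ratio B-score plate-corrected deviation score at least 3 library SD below zero, with starting fluorescence score within 5 deviations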;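 also: channel opened by trigger with iodide after compound preincubation; score built on the fluorescence ratio of max minus min over baseline; more negative score means more quench and so TMEM16A activation or potentiation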
MEKK2wt PB1 HTS – raises or lowers MEK5 binding to wildtype human MEKK2 PB1 domain | bead flow cytometry, Alexa488-MEK5 binding to MEKK2 WT; actives lie on both sides | hit rate 1.1% among 290,000 | Q9Y2U5 | binding response (% of control), % at 10 µM; in the data active = binding response below about 67% or above about 130%
ANO1 block – inhibitors of mouse TMEM16A calcium-activated chloride channel. HEK293 TMEM16A/YFP iodide influx fluorescence, ionomycin. hit rate 1.2% among 310,000. AID 588511. normalized B-score (activity score, 25-100; higher = stronger inhibition) at 10 µM. Q8BHY3;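 active = ratio plate-corrected score three or more library SD toward inhibition, starting fluorescence score within five deviations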;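 also: score derived from kinetic fluorescence span divided by baseline fluorescence per well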
TMEM16A reconf – re-confirmation of mouse TMEM16A chloride channel inhibitors; shares compounds with ANO1 block; HEK293 TMEM16A/YFP-H148Q, iodide quench fluorescence; ionomycin added to raise cell calcium; inhibition, % at 10 µM; hit rate 39% among 2,300;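 active = mean duplicate percent inhibition, scaled so buffer wells are 0 and the reference blocker 100, over three buffer SD above buffer mean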
HEK293 Ca mobil – alters calcium mobilization in TMEM16A HEK293 cells, counter-screen; calcium response (% of ionomycin), % at 10 µM; hit rate 2% among 2,300; TMEM16A/YFP HEK293, Fluo4 calcium mobilization; AID 652231; shares compounds with ANO1 block;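 active = duplicate-averaged calcium signal over 20% of the ionomycin maximum, relative to buffer baseline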;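 also: each well's signal is peak minus trough fluorescence divided by its pre-addition baseline; 0% = buffer wells and 100% = ionomycin wells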
Parental YFP cnt – acts in parental YFP-HEK293 cells lacking TMEM16A, counter-screen | shares compounds with ANO1 block | iodide YFP quench, ionomycin | YFP ratio F(max-min)/F0 at 10 µM | 2,300 tested, under 10 active;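 active = yellow fluorescent protein signal ratio exceeding the buffer control mean by over 5 SD of those controls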;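 also: ratio is mean of duplicate wells from kinetic YFP trace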
ClC-1 inh – blocks the rat ClC-1 voltage-dependent chloride channel | 2,300 tested, under 10 active | ratio percent, % at 10 µM | shares compounds with ANO1 block | AID 652236 | CHO ClC-1-YFP, iodide influx fluorescence quench; iodide control reads 0, buffer control 100;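 active = duplicate-mean ratio percent above the mean of iodide-only control wells, which defines zero, plus 5 of their SD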;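 also: higher percent means stronger block of ClC-1 iodide influx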
Target sequence (P35524 whole entry, looked up): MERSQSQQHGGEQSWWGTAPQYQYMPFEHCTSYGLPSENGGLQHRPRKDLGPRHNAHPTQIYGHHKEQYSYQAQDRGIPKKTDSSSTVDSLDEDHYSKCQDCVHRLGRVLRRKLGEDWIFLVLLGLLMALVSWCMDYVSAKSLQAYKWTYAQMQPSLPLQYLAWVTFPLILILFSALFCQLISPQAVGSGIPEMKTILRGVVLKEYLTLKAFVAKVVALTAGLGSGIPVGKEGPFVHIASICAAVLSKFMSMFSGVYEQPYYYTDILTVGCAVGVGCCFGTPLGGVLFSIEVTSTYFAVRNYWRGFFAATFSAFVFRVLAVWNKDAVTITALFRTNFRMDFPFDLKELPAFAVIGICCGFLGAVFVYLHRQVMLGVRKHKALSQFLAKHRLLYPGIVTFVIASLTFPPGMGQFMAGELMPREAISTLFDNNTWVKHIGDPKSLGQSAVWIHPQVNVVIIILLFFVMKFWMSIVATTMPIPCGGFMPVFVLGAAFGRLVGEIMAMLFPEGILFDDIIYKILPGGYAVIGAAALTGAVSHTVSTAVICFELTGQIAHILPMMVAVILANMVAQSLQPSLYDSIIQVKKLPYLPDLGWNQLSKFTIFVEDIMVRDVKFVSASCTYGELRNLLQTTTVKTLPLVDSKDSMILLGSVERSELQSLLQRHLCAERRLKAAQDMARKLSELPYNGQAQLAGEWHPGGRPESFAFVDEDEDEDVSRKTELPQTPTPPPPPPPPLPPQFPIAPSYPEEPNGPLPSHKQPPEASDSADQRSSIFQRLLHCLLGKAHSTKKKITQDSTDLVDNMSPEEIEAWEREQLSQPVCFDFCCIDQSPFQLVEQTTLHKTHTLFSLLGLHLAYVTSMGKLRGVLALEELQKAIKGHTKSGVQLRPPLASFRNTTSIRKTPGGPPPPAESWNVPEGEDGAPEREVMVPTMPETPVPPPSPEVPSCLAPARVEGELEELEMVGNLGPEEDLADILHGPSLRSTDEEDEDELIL
The depositor's hits bear a star. Sampled rows, rich in hits. Any-hit rate of the full collection: about 3.4%.

For CCOc1ccc(OCCNC(=O)c2oc3ccccc3c2COC)cc1 the results were NTR1 ag 5.6 and ANO1 activ inactive.
For CC(C)Nc1nnc(SCC(=O)N2CCN(C(=O)c3ccco3)CC2)s1 the results were NTR1 ag 0.0 and ANO1 activ inactive.
`CC(C)c1ccccc1OCC(=O)NCC(c1cccs1)N1CCOCC1` (centres undefined) gave MEKK2 mut-MEK5 11.0, NTR1 ag 3.0, MEKK3 PB1 HTS 91.0, ANO1 activ inactive, MEKK2wt PB1 HTS 97.0, ANO1 block 100*, TMEM16A reconf 33.5%*, HEK293 Ca mobil inactive, Parental YFP cnt -1.26 and ClC-1 inh -3.0.
For O=C(NNS(=O)(=O)c1ccc(F)cc1)c1cc2ccccc2cc1O the results were MEKK2 mut-MEK5 0.0, NTR1 ag 0.6, MEKK3 PB1 HTS 102.0, ANO1 activ inactive, MEKK2wt PB1 HTS 103.0, ANO1 block 100*, TMEM16A reconf 23.5%*, HEK293 Ca mobil inactive, Parental YFP cnt -0.738 and ClC-1 inh -11.5.
Screening COC(=O)C1=C(C)N(CCCC(=O)O)C(=O)NC1c1ccc(-c2ccccc2)cc1 (centres undefined) returned MEKK2 mut-MEK5 3.0, NTR1 ag -1.5, MEKK3 PB1 HTS 106.0, ANO1 activ inactive, MEKK2wt PB1 HTS 101.0, ANO1 block 100*, TMEM16A reconf inactive, HEK293 Ca mobil inactive, Parental YFP cnt -1.31 and ClC-1 inh -1.0.
C=CCn1c(=O)c(C(=O)Nc2ccc(C)cc2)c(O)c2ccccc21 was read as MEKK2 mut-MEK5 0.0, NTR1 ag 8.0, MEKK3 PB1 HTS 103.0, ANO1 activ inactive, MEKK2wt PB1 HTS 104.0, ANO1 block inactive, TMEM16A reconf inactive, HEK293 Ca mobil inactive, Parental YFP cnt -1.11 and ClC-1 inh -12.5.
`CC1CN(S(=O)(=O)N2CCOCC2)CCN1S(=O)(=O)N1CCOCC1` (centres undefined) gave MEKK2 mut-MEK5 -4.0, NTR1 ag -0.4, MEKK3 PB1 HTS 80.0, ANO1 activ inactive, MEKK2wt PB1 HTS 89.0 and ANO1 block inactive.
For Cc1ccc(C)c(NC(=O)c2ccccc2O)c1 the results were MEKK2 mut-MEK5 -2.0, NTR1 ag 1.4, MEKK3 PB1 HTS 100.0, ANO1 activ inactive, MEKK2wt PB1 HTS 100.0, ANO1 block 25*, TMEM16A reconf 36.0%*, HEK293 Ca mobil inactive, Parental YFP cnt -1.1 and ClC-1 inh -2.0.
Screening CC(=O)c1c(O)cc(O)c(C(C)=O)c1O returned MEKK2 mut-MEK5 4.0, NTR1 ag -1.3, MEKK3 PB1 HTS 106.0, ANO1 activ inactive, MEKK2wt PB1 HTS 106.0, ANO1 block 100*, TMEM16A reconf 31.0%*, HEK293 Ca mobil inactive, Parental YFP cnt -1.1 and ClC-1 inh -9.5.
For c1ccc(Nc2nc3ccccc3n3cnnc23)cc1 the results were MEKK2 mut-MEK5 4.0, NTR1 ag 3.3, MEKK3 PB1 HTS 100.0, ANO1 activ inactive, MEKK2wt PB1 HTS 101.0 and ANO1 block inactive.
C/C(=N\NC(=O)CNC(=O)c1ccccc1F)c1ccco1 was read as MEKK2 mut-MEK5 -1.0, NTR1 ag -0.3, MEKK3 PB1 HTS 102.0, ANO1 activ inactive, MEKK2wt PB1 HTS 100.0 and ANO1 block inactive.
